Measurements from PubChem BioAssay AID588742 (Southern Research Specialized Biocontainment Screening …, 2011).
Hit rate of the full screen: of about 1,800 compounds, about 410 (23%) were called active. The rule behind the calls is not given here. These entries were drawn from the full list. Measured potencies and affinities stand elsewhere.

test: viability of Vero cells under compound – cytotoxicity control for flavivirus capping enzyme inhibitors (AID 588742); conditions: cytotoxicity counter-screen; series mostly up to 40 µM; viability: at the top concentration

SMILES | viability
Cc1cccc(C)c1NC(=S)NC(=O)c1ccc(Br)o1 | 83.4% (inactive)
CS(=O)(=O)c1ncc(Cl)c(C(=O)Nc2ccc(N3CCOCC3)cc2)n1 | 92.7% (inactive)
CCC(CO)Oc1cc(NCc2cccc(C)c2)c2ncn(C(C)C)c2c1 (centres undefined) | 89% (inactive)
CC1(C)CC(=O)C2=C(C1)c1c(ccc3ccccc13)NC2c1cc([N+](=O)[O-])cc([N+](=O)[O-])c1O (centres undefined) | 83.6% (inactive)
N=C1/C(=C\c2ccc(OC(=O)c3ccccc3Cl)cc2)C(=O)N=C2SC(N3CCOCC3)=NN12 | 101% (inactive)
Nc1nc(C2C(=O)CCCC2=O)cs1 | 97.5% (inactive)
O=C(Nc1c(F)c(F)c(F)c(F)c1F)NC1CCCCC1 | 93.3% (inactive)
O=C(O)c1ccccc1N=Nc1c(O)[nH]c2ccc([N+](=O)[O-])cc12 | 86.8% (inactive)
CC(C)c1ccc(N2C(=O)C(Cl)=C(N3CCOCC3)C2=O)cc1 | 97.4% (inactive)
O=C(CC(Nc1ccc(Cl)cc1Cl)C(=O)O)c1ccccc1 (centres undefined) | 101% (inactive)
Cc1c(Cl)cccc1NC(CC(=O)c1ccccc1)C(=O)O (centres undefined) | 104% (inactive)
O=C(NNc1ccc(O)cc1)c1ccc(Br)cc1 | 99.3% (inactive)
Cc1cccc(NC(=O)CSc2nnc(-c3ccco3)c(-c3ccco3)n2)c1C | 91.5% (inactive)
Cc1ccc(O)c(NC2=C(Cl)C(=O)N(Cc3ccccc3)C2=O)c1 | 91.5% (inactive)
O=C1/C(=C2\C(=O)N(Cc3ccc(F)cc3)c3ccccc32)SC(=S)N1CCS(=O)(=O)O | 98.8% (inactive)
Cc1ccc(S(=O)(=O)N2[C@@H](c3cccc(Cl)c3)C(C(=O)O)=CC[C@H]2c2ccc(C(C)C)cc2)cc1 | 104% (inactive)
O=C(CSc1nc(O)c(Cc2ccccc2)c(=O)[nH]1)Nc1nnc(SCc2ccccc2)s1 | 93.8% (inactive)
Oc1cc(CNC2CCCCC2)c(O)cc1CNC1CCCCC1 | 93.5% (inactive)
CC(C)C[C@H](N)c1nnc(SCC(=O)Nc2ccc(Br)cc2)o1 | 105% (inactive)
Cc1ccc(S(=O)(=O)Cc2ccc(C(=O)N3CCC(C(N)=O)CC3)o2)cc1 | 106% (inactive)
CC(C)c1cc2c(c(O)c1O)[C@@]13CCCC(C)(C)C1CC2OC3=O (some centres undefined) | 87.4% (inactive)
Cc1ccc(-c2csc(NS(=O)(=O)c3cccc(F)c3)n2)o1 | 110% (inactive)

SMILES | viability
CCc1c(C)sc(NC(=O)OC)c1C(=O)N1CCCCC1 | 101% (inactive)
O=C(O)c1ccccc1C(=O)c1ccc(Sc2ccc(Cl)cc2)c([N+](=O)[O-])c1 | 101% (inactive)
Cc1sc(NC(=O)c2ccco2)c(C(c2ccncc2)N2CCOCC2)c1C (centres undefined) | 99.2% (inactive)
CC1(C)CC(=O)C(C(c2ccco2)C2C(=O)CC(C)(C)CC2=O)C(=O)C1 | 115% (inactive)
Cc1noc(NS(=O)(=O)c2ccc(NC(=O)c3ccccc3NS(=O)(=O)c3ccc(F)cc3)cc2)c1C | 93.3% (inactive)
C/C(=N/Nc1ccc(C(=O)O)cc1)c1ccc(O)c(O)c1O | 100% (inactive)
CCS(=O)(=O)c1nc(S(=O)(=O)c2ccc(C)cc2)c(N2CCOCC2)s1 | 108% (inactive)
O=C(O)c1ccc(/C=N/Nc2ccc(S(=O)(=O)N3CCCC3)cc2[N+](=O)[O-])cc1 | 91.7% (inactive)
O=[N+]([O-])c1cc2c(cc1C=Nc1ccccc1)OCO2 | 102% (inactive)
O=C1ON=C(c2ccccc2)/C1=C/c1ccc(-c2ccccc2[N+](=O)[O-])o1 | 96.9% [at 20 µM] (inactive)
Cc1ccc2nsnc2c1S(=O)(=O)N(CCO)Cc1cc2cc3c(cc2[nH]c1=O)OCCO3 | 102% (inactive)
COc1cccc(/C=C2/C(=O)NN(c3ccc(F)cc3)C2=O)c1 | 90.1% (inactive)
CCC(C)NC(=O)Cc1ccc(-c2ccccc2)cc1 (centres undefined) | 91.8% (inactive)
CC1=NN(c2nc(-c3ccc(Cl)cc3)cs2)C(=O)C1 | 87.3% (inactive)
CCCC(=Nc1ccc(N)cc1)C1=C(O)C(C(=O)OC)C(C)(C)CC1=O (centres undefined) | 101% (inactive)
O=C1C(O)=C(O)C(=O)c2ccccc21 | 90.9% (inactive)
COC(=O)c1ccc(-c2ccc(C(c3c(C)[nH][nH]c3=O)c3c(C)[nH][nH]c3=O)o2)cc1 | 94.6% (inactive)
O=C(Nc1cccc(Oc2ccc(C(=O)O)c(C(=O)O)c2)c1)c1ccc(-c2ccccc2)cc1 | 106% (inactive)
CC1CCC(C(C)C)C2=C1C(C#N)(C#N)C(C#N)(C#N)C(c1ccccc1)N2 (centres undefined) | 87.7% (inactive)
CC1(C)CC(=O)C(=Cc2cn(CCC#N)nc2-c2ccc(Cl)cc2)C(=O)C1 | 99.2% (inactive)
Cc1ccc(-c2nn(-c3ccccc3)cc2/C=C2\SC(=S)N(CC(=O)O)C2=O)cc1 | 82.5% (inactive)
O=C(Nc1ccc(Cl)cc1)C1c2cccc[n+]2CC(=O)N1Cc1ccc2c(c1)OCO2 (centres undefined) | 96.9% (inactive)

SMILES | viability
CCOc1cc(Br)cc(C(c2c(C(=O)O)[nH]c3ccccc23)c2c(C(=O)O)[nH]c3ccccc23)c1O | 98.4% (inactive)
Cc1nn(-c2ccccc2)c2c1C(c1cccs1)C(C#N)=C(N)O2 (centres undefined) | 93.6% (inactive)
Cc1ccc(CCNC(=O)C2CCN(S(=O)(=O)N3CCCCC3)CC2)cc1 | 98.7% (inactive)
O=[N+]([O-])c1ccccc1-c1ccc(C(=S)N2CCCC2)o1 | 85.2% (inactive)
O=[N+]([O-])c1ccccc1-c1ccc(C(=S)N2CCCCC2)o1 | 86.6% (inactive)
O=C1NN(c2ccccc2)C(=O)/C1=C/c1ccc(-c2ccc(Cl)c(C(=O)O)c2)o1 | 101% (inactive)
O=C(O)c1ccc(Cn2cc(/C=C\[N+](=O)[O-])c3ccccc32)o1 | 87.8% (inactive)
COc1cc(-c2cccs2)cc(=O)c2c(C)oc(C)c12 | 111% (inactive)
CCOc1ccc(/C=C2\SC(=S)N(CCC(=O)Nc3ccccc3C(=O)O)C2=O)cc1 | 103% (inactive)
COc1ccc(C(=O)Nc2cc(C(=O)c3ccccc3)c(C)oc2=O)cc1 | 90.6% (inactive)
Cc1ccc(C(=O)c2coc3c2C(=O)C(=O)c2ccccc2-3)cc1 | 87.2% (inactive)
Cc1oc(=O)c(NC(=O)c2ccccc2)cc1C(=O)c1ccccc1 | 89.3% (inactive)
O=C(COc1cccc2ccccc12)Nc1cc(Cl)ccc1C(=O)O | 92.5% (inactive)
O=C1Nc2ccc(F)cc2C12Nc1ccccc1-c1nnc(SCc3ccccc3F)nc1O2 (centres undefined) | 95.3% (inactive)
CC1=NOC(=O)/C1=C\c1ccc(-c2ccc(Br)cc2C(=O)O)o1 | 96.7% (inactive)
CCOC(=O)c1c(-c2ccc(C)c(C)c2)csc1NC(=O)C1CC=CCC1C(=O)O (centres undefined) | 99.5% (inactive)
COC(=O)COc1ccc(C2Nc3c(Cl)ccc(C(=O)O)c3C3C=CCC32)cc1 (centres undefined) | 95.6% (inactive)
N#C/C(=C(/O)CSc1ccccc1C(=O)O)c1nc2ccccc2s1 | 96% (inactive)
COc1ccc(CC(=O)NCc2ccc3c(c2)cc(C)n3C)cc1 | 106% (inactive)
CC1=NN(c2nc(-c3ccc(F)cc3)cs2)C(=O)C1 | 96.5% (inactive)
